Assay results as given in the supplement of paper PMC8975748.
Where a name gives a salt, the structure may show the parent alone.

Test system: Saccharomyces cerevisiae BY4741 SeMeCo community
Experiment: z-score of subpopulation abundance vs DMSO median, subpopulation auxotrophic for HM; higher = larger share of this subpopulation than in DMSO controls
Settings: 10 µM; 24 h; SM minimal medium; subpopulation (auxotrophy): HM
Protocol: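 Fluorescent four-plasmid SeMeCo (self-establishing metabolically cooperating S. cerevisiae BY4741 community; plasmids pH-mRuby2, pL-mWasabi, pU-eCFP, pM-TagRFP657) was grown 24 h in minimal SM medium with each Selleck FDA-approved drug at 10 µM in 384-well plates. Cells were fixed and imaged by high-content confocal microscopy. For each auxotrophic subpopulation (and the prototroph), a z-score gives the deviation from the DMSO vehicle-control population median.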

| SMILES | z-score of subpopulation abundance |
| --- | --- |
| CCCN[C@H]1CCc2nc(N)sc2C1 [Pramipexole 2HCl Monohydrate] | -0.39 |
| CC[C@H]1OC(=O)[C@H](C)[C@@H](O[C@H]2C[C@@](C)(OC)[C@@H](O)[C@H](C)O2)[C@H](C)[C@@H](O[C@@H]2O[C@H](C)C[C@H](N(C)C)[C@H]2O)[C@](C)(O)C[C@@H](C)CN[C@H](C)[C@@H](O)[C@]1(C)O [Azathramycin] | 0.1 |
| O=C(O)CCNC(=O)c1ccccc1 [Betamipron] | -0.4 |
| COc1cc2c(cc1OC)C(=O)C(CC1CCN(Cc3ccccc3)CC1)C2 (stereo not given) [Donepezil HCl] | -0.33 |
| CO[C@H]1O[C@@H]2O[C@@]3(C)CC[C@H]4[C@H](C)CC[C@@H]([C@H]1C)[C@@]24OO3 [Artemether] | -2 |
| C[C@@H](NCCCc1cccc(C(F)(F)F)c1)c1cccc2ccccc12 [Cinacalcet HCl] | 0.25 |
| CCCCCCCCN=C(N)NC(N)=NCc1ccc(Cl)c(Cl)c1 [Olanexidine Hydrochloride semihydrate] | 13.8 |
| COc1ccnc(C[S+]([O-])c2nc3cc(-n4cccc4)ccc3[nH]2)c1C (stereo not given) [Ilaprazole] | 0.96 |
| COc1ccc(Cl)cc1C(=O)NCCc1ccc(S(=O)(=O)NC(=O)NC2CCCCC2)cc1 [Glyburide (Glibenclamide)] | 0.56 |
| CCCCCOc1ccc(-c2cc(-c3ccc(C(=O)N[C@H]4C[C@@H](O)[C@@H](O)NC(=O)[C@@H]5[C@@H](O)[C@@H](C)CN5C(=O)[C@H]([C@H](O)CC(N)=O)NC(=O)[C@H]([C@H](O)[C@@H](O)c5ccc(O)c(OS(=O)(=O)O)c5)NC(=O)[C@@H]5C[C@@H](O)CN5C(=O)[C@H]([C@@H](C)O)NC4=O)cc3)no2)cc1 [Micafungin Sodium] | 1.38 |
| Cc1cnc(NC(=O)C2=C(O)c3ccccc3S(=O)(=O)N2C)s1 [Meloxicam] | -0.89 |
| Cc1nnc(SCC2=C(C(=O)O)N3C(=O)[C@@H](NC(=O)Cn4cnnn4)[C@H]3SC2)s1 [Cefazolin Sodium] | 0.05 |
| C=CC(C)(O)CCC=C(C)C (stereo not given) [Linalool] | -0.25 |
| Cc1ccc(Sc2ccccc2N2CCNCC2)c(C)c1 [Vortioxetine] | -0.01 |
| COc1ccc(C(=O)NCc2ccc(OCCN(C)C)cc2)cc1OC [Itopride hydrochloride] | 0.17 |
| CO[C@H]1C[C@@H]2CC[C@@H](C)[C@@](O)(O2)C(=O)C(=O)N2CCCC[C@H]2C(=O)O[C@H]([C@H](C)C[C@@H]2CC[C@@H](OCCO)[C@H](OC)C2)CC(=O)[C@H](C)/C=C(\C)[C@@H](O)[C@@H](OC)C(=O)[C@H](C)C[C@H](C)/C=C/C=C/C=C/1C [Everolimus (RAD001)] | 22.4 |
| OC(CCN1CCCCC1)(c1ccccc1)C1CCCCC1 (stereo not given) [Trihexyphenidyl hydrochloride] | -0.75 |
| CCCCC(F)(F)[C@@]1(O)CC[C@H]2[C@@H](CC(=O)[C@@H]2CCCCCCC(=O)O)O1 [Lubiprostone] | -0.8 |
| Oc1c(Br)cc(Br)c2cccnc12 [Broxyquinoline] | 27.7 |
| CC[C@H]1OC(=O)[C@H](C)[C@@H](O[C@H]2C[C@@](C)(OC)[C@@H](O)[C@H](C)O2)[C@H](C)[C@@H](O[C@@H]2O[C@H](C)C[C@H](N(C)C)[C@H]2O)[C@](C)(O)C[C@@H](C)C(=O)[C@H](C)[C@@H](O)[C@]1(C)O [Erythromycin thiocyanate] | 0.23 |

| SMILES | z-score of subpopulation abundance |
| --- | --- |
| CN(C/C=C/C#CC(C)(C)C)Cc1cccc2ccccc12 [Terbinafine HCl] | -0.78 |
| COc1ccc2cc([C@H](C)C(=O)O)ccc2c1 [Naproxen] | -0.37 |
| Cc1onc(-c2ccccc2Cl)c1C(=O)N[C@@H]1C(=O)N2[C@@H]1SC(C)(C)[C@@H]2C(=O)O [Cloxacillin Sodium] | -0.01 |
| CC(=O)O[C@H]1C[C@@H]2CC[C@@H]3[C@H](CC[C@@]4(C)[C@H]3C[C@H]([N+]3(C)CCCCC3)[C@@H]4OC(C)=O)[C@@]2(C)C[C@@H]1N1CCCCC1 [Vecuronium Bromide] | -0.57 |
| COC(=O)C1=C(C)NC(C)=C(C(=O)OC(C)(C)CN(C)CCC(c2ccccc2)c2ccccc2)C1c1cccc([N+](=O)[O-])c1 (stereo not given) [Lercanidipine] | 0.81 |
| COc1ccc2cc(CCC(C)=O)ccc2c1 [Nabumetone] | -0.96 |
| CC(=O)OC1CC2(C)C(CC(O)C3C4(C)CCC(O)C(C)C4CCC32C)C1=C(CCC=C(C)C)C(=O)O (stereo not given) [Fusidine] | 1.19 |
| CC(=O)Oc1ccc(C(=C2CCCCC2)c2ccc(OC(C)=O)cc2)cc1 [Cyclofenil] | -0.93 |
| CCCCCCCCCC(=O)NC1C(Oc2c3cc4cc2Oc2ccc(cc2Cl)C(OC2OC(CO)C(O)C(O)C2NC(C)=O)C2NC(=O)C(NC(=O)C4NC(=O)C4NC(=O)C(Cc5ccc(c(Cl)c5)O3)NC(=O)C(N)c3ccc(O)c(c3)Oc3cc(O)cc4c3)c3ccc(O)c(c3)-c3c(OC4OC(CO)C(O)C(O)C4O)cc(O)cc3C(C(=O)O)NC2=O)OC(CO)C(O)C1O (stereo not given) [Teicoplanin] | 1.4 |
| Cc1c(OCC(F)(F)F)ccnc1C[S+]([O-])c1nc2ccccc2[nH]1 (stereo not given) [Lansoprazole] | -0.45 |
| Fc1ccc(C(c2ccc(F)cc2)N2CCN(C/C=C/c3ccccc3)CC2)cc1 [Flunarizine 2HCl] | 1.01 |
| Oc1c(Cl)cc(Cl)c2cccnc12 [Chloroxine] | 28.2 |
| CC(C)[N+](C)(CCOC(=O)C1c2ccccc2Oc2ccccc21)C(C)C [Propantheline bromide] | 0.76 |
| O=C(O)c1cccnc1Nc1cccc(C(F)(F)F)c1 [Niflumic acid] | -0.03 |
| O=C1[C@H]2CCCC[C@H]2C(=O)N1CCCCN1CCN(c2nsc3ccccc23)CC1 [Perospirone hydrochloride] | -0.27 |
| C#C[C@]1(O)CC[C@H]2[C@@H]3CCc4cc(OC)ccc4[C@H]3CC[C@@]21C [Mestranol] | -0.5 |
| CN1C2CCCC1CC(NC(=O)c1nn(C)c3ccccc13)C2 (stereo not given) [Granisetron] | 0.6 |
| O=C(CCCN1CCC(O)(c2ccc(Cl)cc2)CC1)c1ccc(F)cc1 [Haloperidol] | -0.68 |
| NC(=O)OCC(COC(N)=O)c1ccccc1 [Felbamate] | -1.32 |
| Cc1ccc(Sc2ccccc2N2CCNCC2)c(C)c1 | -0.62 |
